This is an account of results in PubChem BioAssay.

Calls of active or inactive are those of the source.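 The calls were made as follows: active = primary screen active and over 50% activation in each of two duplicate runs; inactive = the rest.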

For this assay, the system named is transient receptor potential cation channel C4 beta (TRPC4), mouse. The assay can be described thus: TRPC4 cation channel opening, second retest – cell-based, second round, Fluo4, HEK293 TRPC4beta/mu-opioid, 1 µM, confirmation (AID 2461). Particulars: Fluo4 calcium fluorescence, at 1 µM.
Turning to `CCCn1c(NCc2cc(OC)ccc2OC)nc2ccccc21`, the outcome was inactive.

With `COC(=O)c1ccc(NC(=O)CCN2CCN(Cc3ccccc3)CC2)cc1`, the result was inactive.

For `Cn1c(=O)c2c(nc(SCCN3CCCCC3)n2Cc2ccccc2)n(C)c1=O`, the result was inactive.

As for `O=C(NCc1ccccc1Cl)/C(=C\c1cccnc1)NC(=O)c1ccccc1`, the outcome was inactive.

As to `COC(=O)[C@@]12CCCN1[C@H](c1ccc(-c3ccc(OC)cc3)cc1)[C@@H]1C(=O)N(C)C(=O)[C@@H]12`, the outcome was inactive.

On to `COc1ccc(-c2cc(C(F)(F)F)nc(N3CCN(C)CC3)n2)cc1`, for which the outcome was inactive.

On to `CCOc1ccc(NS(=O)(=O)c2ccc(NC(=S)NC(=O)CC(C)C)cc2)cc1`, for which the result was inactive.

Turning to `CCCN(CCC)CCCNC(=O)c1cc2c(=O)n(C)c3ccccc3c2n1C`, the result was inactive.

For the compound `COc1ccc(CNCC(O)(c2ccccc2)c2ccccc2)cc1OC`, the outcome was inactive.

For `CCOc1cc2[nH]c(=S)n(C3CC3)c(=O)c2cc1OCC`, the result was inactive.

With `CCOC(=O)c1c(C(F)(F)C(F)(F)C(F)(F)C(F)(F)F)n[nH]c1C`, the result was inactive.

As for `Cn1c(=O)cc(OCCCC(=O)NCCCN2CCN(Cc3ccccc3)CC2)c2ccccc21`, the result was inactive.

For the compound `CC(=O)C1=C(O)C(=O)N(Cc2ccco2)C1c1ccc2c(c1)OCO2` (configuration not stated), the outcome was inactive.

Regarding `CCc1cc2c(SCC(=O)N(C)C3CCS(=O)(=O)C3)ncnc2s1` (configuration not stated), the outcome was inactive.

Consider `OC(CNCC1CCCO1)Cn1c2ccc(Br)cc2c2cc(Br)ccc21` (configuration not stated), for which the result was inactive.

Take `CCN1CCN(c2ccc(S(=O)(=O)N3CCCCC3)cc2NC(=O)c2cccc(F)c2)CC1`: the result was inactive.

Regarding `COC(=O)/C=C1\SC(=NC(=O)c2cccc(Cl)c2)NC1=O`, the outcome was inactive.
